Nrf2 block: Nrf2 pathway inhibition; actives 2.1% (n = 360,000); Potency, µM (series often up to 46 µM), without a hit: top-dose activity change, negative = inhibition, actives largely listed as inhibitors; A549 ARE-Fluc reporter, luciferase luminescence, 18-24 h; note: % is set by controls: 0 for no effect and ±100 for the full control effect; nearly all actives have a fitted effect of over 60% in size
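Concentration-response testing used A549 ARE_Fluc cells at 5000 cells/well. Following an 18-24 h compound incubation, viability was read by fluorescence (Ex 405/Em 525) and luciferase output by luminescence.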
Nrf2 ARE act: activators of Nrf2 (ARE) signaling. AREc32 ARE-luciferase reporter (MCF7-derived line), luminescence, 24 h. Potency, µM (doses to about 46.1 µM), for inactives: at the top dose activation, most hits filed as activators. actives 0.31% (n = 410,000); note: % of control where 0% means no effect; nearly all actives have a fitted effect of over 65% in size
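Nrf2 activation is followed as ARE-luciferase induction in the AREc32 line after one day of compound treatment; luminescence is read with Steady-Glo.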
A549 tox: A549 cytotoxicity, counter-screen for Nrf2 inhibitors; Potency, µM (titrated, usually from 46 µM), for inactives: at the top dose activity change, negative = cytotoxicity, hits mostly inhibitors; A549 ARE-Fluc cells, CellTiter-Fluor viability, 18-24 h; actives 0.16% (n = 390,000); note: % is set by controls: 0 for no effect and ±100 for the full control effect
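A549 ARE_Fluc cells in 5% FBS OPTI-MEM were exposed to compounds in concentration-response for 18-24 h at 37 deg C. Viability was read by CellTiter-Fluor fluorescence (Ex 405/Em 525) after 30 min, before the luciferase read.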
ATXN2 expr inh: inhibitors of ATXN2 expression; HEK-293 ATXN2-luciferase reporter, luminescence, 24 h; Potency, µM (doses to about 57 µM), for the others: at the highest dose activity change, negative = inhibition, actives largely listed as inhibitors; actives 0.72% (n = 360,000); note: % is set by controls: 0 for no effect and ±100 for the full control effect; nearly all actives have a fitted effect of over 55% in size
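ATXN2-luciferase reporter cells (luciferase flanked by upstream and downstream ATXN2 gene portions) were treated 24 h at 37 °C with compounds at up to 57 uM. SteadyGlo luminescence gave expression; GF-AFC fluorescence gave viability.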
ATXN viability: cell viability loss in ATXN counter-screen; S2 cells (HEK-293 line with an ATXN2-luciferase reporter) viability, CellTiter-Fluor protease fluorescence, 24 h; Potency, µM (series often up to 56.7 µM), usual class: cytotoxic; actives 0.49% (n = 400,000); note: nearly all actives have a fitted effect of over 40% in size
Active calls of the source: *; i = inactive; ? = inconclusive; · = no result shown; [ ] = another dose, or the depositor's remark. This is a sample that favours compounds with a hit; in the whole collection about 2.9% have one here. Calls come from the whole dose curve; as a rule, active = well fitted curve in the direction sought with a large enough effect; inconclusive = small, poorly fitted or top-dose-only effect, or another doubt; inactive = no such curve, though single readings can be large; an effect the other way counts as inactive or inconclusive. Potency is the fitted concentration of half-maximal effect.

SMILES	Nrf2 block	Nrf2 ARE act	A549 tox	ATXN2 expr inh	ATXN viability
COc1cccc(/C=C2\SC(=S)N(C(C)C(=O)NC3C=CS(=O)(=O)C3)C2=O)c1 (stereo not drawn)	1.8%	17.8µM*	3.0%	-7.4%	i
CC(C)(C)SCCNC(=O)/C=C/c1cccc([N+](=O)[O-])c1	28.7%	10µM*	23.6%	29.4%	i
CC(C)Cn1c2c(c(O)c(C(=O)Nc3nccs3)c1=O)CCCC2	20.6µM*	0.0%	-11.3%	-5.2%	i
COc1ccc(C[C@H]2CN3C(=NC[C@@H]3Cc3ccc(O)cc3)N2CCNC(=O)c2ccc(C)c(Br)c2)cc1	9.6%	-4.8%	-19.8%	25.1µM*	·
CC(=O)Nc1ccc(S(=O)(=O)NC2=C(N3CCN(C)CC3)C(=O)c3ccccc3C2=O)cc1	18.3%	-1.5%	1.6%	·	14.1µM*
S=C(NCc1cccnc1)Nc1cccc2ccccc12	14.8%	-0.9%	17.6%	0.3%	i
Cc1ccc2nc(-c3ccc(N=Nc4cc(S(=O)(=O)O)c5ccccc5c4O)cc3)sc2c1S(=O)(=O)O	11.9%	·	13µM*	·	·
COCC(C)N1C(=O)Cc2c1nc(N)c1c(N)nc(N3CCN(c4ccccc4F)CC3)c(C#N)c21 (stereo not drawn)	11.6µM*	-0.4%	-11.0%	?	?
C=C(C)CSc1nc2sc3c(c2c(=O)n1-c1ccccc1)CC(C(C)C)OC3 (stereo not drawn)	-10.4%	0.4%	3.4%	-3.5%	i
CC1=C(C(=O)OC(C)(C)C)C(c2ccco2)C(C#N)=C(N)O1 (stereo not drawn)	1.3%	4.7%	?	-14.7%	i
Cc1cnc(NC(=O)c2nn(C)cc2[N+](=O)[O-])s1	?	-0.3%	-6.5%	14.1%	i
COc1cc2c(cc1OC)C(C)N(C(=O)c1cc3c(C)cc(C)cc3[nH]1)CC2 (stereo not drawn)	14.6µM*	0.2%	-6.9%	?	?
CCc1ccc2oc(-c3cc(N)ccc3O)nc2c1	?	4.47µM*	0.1%	4.6%	i
Cc1ccc(OCCCCNC2CCCC(C)C2C)c(C)c1 (stereo not drawn)	?	6.0%	?	?	?
CN1CCN(C2CCN(c3ccc(Nc4nnc(Cl)c(Nc5ccccc5S(C)(=O)=O)n4)c(OC(CF)CF)c3)CC2)CC1	1.6%	2.7%	1.6%	?	i
Cc1cccn2cc(CNS(=O)(=O)c3ccc4ccccc4c3)nc12	13µM*	0.0%	-7.1%	-0.2%	i
Cc1cc(C)n(CCCNC(=O)COc2ccc([N+](=O)[O-])cc2)n1	2.8%	0.1%	14.3%	·	i
O=[N+]([O-])c1ccc(Cl)c(/C=N/N2CCN(c3ccccc3)CC2)c1	8.6%	12.6µM*	-0.2%	5.7%	i
Cc1nn(-c2cccc(C(F)(F)F)c2)c(=O)c2ccccc12	0.4%	3.55µM*	4.6%	-0.4%	?
CC(=O)c1c(C)[nH]c(C(=O)OCC(=O)Nc2cccc(S(=O)(=O)N3CCCC3)c2)c1C	14.6µM*	4.8%	-13.3%	-6.8%	?
CC1Oc2ccc(C#N)cc2N(Cc2ccccc2OC(F)(F)F)C1=O (stereo not drawn)	·	0.9%	·	9.3%	i
Cc1nn(-c2ccccc2)c(OC(=O)c2ccc(F)cc2)c1S(=O)(=O)c1ccccc1	-0.4%	-1.1%	1.1%	-6.4%	i
N#Cc1cccnc1N1CCN(C(=O)c2cccc3c2C(=O)c2ccc(Cl)cc2S3(=O)=O)CC1	?	7.3%	-3.6%	?	20µM*
Cc1nc(-c2cccc(Cl)c2)n[nH]1	2.8%	2.9%	-0.1%	-18.9%	i
CC(=O)N1CCc2c(sc3c2c(=O)n(Cc2ccccc2)c(=O)n3Cc2ccccc2Cl)C1	18.4µM*	-0.8%	?	7.2%	i
SMILES	Nrf2 block	Nrf2 ARE act	A549 tox	ATXN2 expr inh	ATXN viability
Cc1ccccc1Cn1nnc2c1C(=O)c1ccccc1C2=O	?	0.7%	-2.9%	-16.6%	i
Cc1ccc(S(=O)(=O)NCC(=O)N(CC(=O)NCC2CCCO2)CC2CCCO2)cc1 (stereo not drawn)	5.1%	0.3%	1.0%	-18.2%	i
Cc1ccc(C)c(NS(=O)(=O)c2cc(C(=O)N3CCc4ccccc4C3)ccc2Cl)c1	18.4µM*	-0.9%	-18.2%[1.84 µM]	-10.1%	?
Cc1ccc(C(=O)NCCN2C3=NC[C@H](Cc4ccc(O)cc4)N3C[C@H]2Cc2ccc(O)cc2)cc1Br	0.9%	3.6%	-5.3%	9.9%	i
CCC(=O)N1CCc2cc(S(=O)(=O)NCCC(=O)N3CCN(c4cccc(C)c4)C(C)C3)ccc21 (stereo not drawn)	18.4µM*	0.8%	1.7%	·	i
CC1CCCCC1NC(=O)CN1CCC(NC(=O)c2ccc([N+](=O)[O-])cc2)CC1 (stereo not drawn)	7.31µM*	-0.5%	-6.1%	-0.6%	i
COC(=O)Nc1ccc(S(=O)(=O)N2CCCC(C(=O)N3CCCCCC3)C2)cc1 (stereo not drawn)	?	-1.1%	-0.2%	-13.9%	i
Cc1sc2ncnc(N3CCC(C(=O)NNC(=O)c4ccccc4Cl)CC3)c2c1C	16.4µM*	-1.1%	-5.9%	-3.3%	?
CCOC(=O)N1CCN(Cc2nc3ccc([N+](=O)[O-])cc3c(=O)n2-c2ccc(OC)cc2OC)CC1	-22.1%	-0.4%	2.5%	-3.8%	i
CCOc1cc(N2CCOCC2)c(OCC)cc1NC(=O)CN1C(=O)C2C3C=CC(C3)C2C1=O (stereo not drawn)	-14.0%	-0.6%	1.9%	-15.2%	i
N#CCCN(C(=O)CSc1nc2nc(-c3cccs3)cc(C(F)(F)F)c2c(=O)[nH]1)c1ccccc1	20.6µM*	-0.9%	1.6%	-1.2%	i
c1ccc2c(c1)[nH]c1c(N3CCC4(CC3)OCCO4)ncnc12	13µM*	3.4%	-17.6%	-22.2%	i
COCCNC(=O)c1ccccc1NC(=O)c1cccc([N+](=O)[O-])c1C	-26.1%	-0.1%	0.6%	3.9%	i
Cc1[nH]n(-c2ccccc2)c(=O)c1/C=N/Nc1nncc(-c2ccccc2)n1	?	0.0%	-19.9%	2.82µM*	i
CC(=O)c1c(C)[nH]c(C(=O)OCC(=O)Nc2cc(S(=O)(=O)N3CCCC3)ccc2Cl)c1C	20.6µM*	4.5%	-11.8%	0.9%	i
O=C(CSc1nnc(CNC(=O)c2ccccc2)n1-c1cccc(Cl)c1)Nc1ccccc1F	0.6%	1.0%	7.7%	-6.1%	i
CC(=O)N/C(=C\c1ccccc1)C(=O)OCc1ccccc1	6.9%	0.2%	-3.0%	9.5%	i
COc1ccc(Oc2c(Cl)cnn(-c3ccc(C)cc3)c2=O)cc1	·	12.6µM*	-0.7%	?	i
